The source made the active and inactive calls.

Assay [1] is described as follows: probe aShh binding to arrayed compounds – biochemical, biotinylated probe, 635/667 nm fluorescence, primary screen (AID 1114).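 Further: probe is biotin-labelled aShh protein from a stem cell growth factor screen; measures binding of labelled protein to compounds printed on the slide; score merges feature fluorescence at 667 nm with signal-to-noise.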 To be noted: small-molecule microarray, higher = more signal.
Assay [2] in a line: probe aNog binding to arrayed compounds – biochemical, biotinylated probe, 635/667 nm fluorescence, primary screen (AID 1115).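 Further: probe is biotinylated aNog protein used at 0.15 µg/mL for 1 h at 4 C; z-score combines 667 nm fluorescence of each spot with its signal to noise.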 To be noted: small-molecule microarray, higher = more signal.
For assay [3], the target named is Torsin-1A-interacting protein 1 (Homo sapiens) (UniProt Q5JTV8). In words: compound microarray binding of lysate hLAP1 – cell lysate, small-molecule microarray, COS7 lysate, 635/667 nm fluorescence, primary screen (AID 1116). The note with it: 635 nm fluorescence, higher = more signal.
The target in another assay is Albumin (Bos taurus) (UniProt P02769). The experiment in a line: compounds binding labelled BSA control protein – biochemical, small-molecule microarray, Alexa647 label, 635/667 nm fluorescence, artefact control for SMM control protein annotation, profiling panel (AID 1118).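 Further: score merges 667 nm emission intensity and signal-to-noise per printed compound spot.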 The note with it: BSA-A647 binding, fluorescence 635 nm, higher = more signal.
The nature of assay [4]: probe aXIP binding to arrayed compounds – biochemical, NeuroSMM set, 635/667 nm fluorescence, primary screen (AID 1119).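 Further: probe is the protein aXip251-270 applied at 1 µg/mL to compound-printed slides; binding of probe to printed compounds measured as 667 nm fluorescence plus signal to noise.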 The note with it: small-molecule microarray, higher = more signal, called active from +8 up or from −8 down.
A short description of assay [5]: probe aNOTCH3 binding on compound microarray – biochemical, small-molecule microarray, 635/667 nm fluorescence, primary screen (AID 1120).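 Further: probe is a biotin-tagged antibody raised against NOTCH3 rather than NOTCH3 protein; score merges spot fluorescence near 667 nm with spot signal to noise.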 To be noted: higher = more signal.
Assay [6] in a line: probe aNOTCH2 binding on compound microarray – biochemical, small-molecule microarray, 635/667 nm fluorescence, primary screen (AID 1121).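 Further: score merges feature fluorescence read at 667 nm with its signal to noise.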 The note with it: higher = more signal.
In assay [7] the target is Carbonic anhydrase 2 (Homo sapiens) (UniProt P00918). The experiment in a line: compounds binding carbonic anhydrase 2 – biochemical, small-molecule microarray, Alexa647-labelled CAII, profiling panel (AID 1122). To be noted: CAII-A647 binding fluorescence, higher = more signal.
The nature of assay [8]: COS7 lysate on small-molecule microarray, probe aHis, 635 nm (AID 1123).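 Further: z-score combines 667nm fluorescence intensity with signal-to-noise per printed compound spot.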 The note with it: COS7 cell lysate, fluorescence, higher = more signal.
Assay [9] in a line: probe aLAP1 signal on lysate-treated microarray – cell lysate, small-molecule microarray, COS7 lysate, primary screen (AID 1124).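 Further: lysate comes from COS7 cells expressing LAP1 and is applied at 0.3 µg/mL; score merges spot fluorescence near 667 nm with signal-to-noise over triplicate slides.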 To be noted: probe aLAP1, fluorescence, higher = more signal.
Another assay relates to Sam68 (KHDRBS1). In words: compounds binding KHDRBS1 protein – biochemical, small-molecule microarray, 635 nm fluorescence, primary screen (AID 1125).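 Further: score merges 667 nm channel intensity with signal to noise over triplicate slides.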 The note with it: higher = more signal.
Assay [10] concerns Chordin-like protein 2 (CHRDL2). In words: compounds binding chordin-like 2 – biochemical, small-molecule microarray, 635 nm fluorescence, primary screen (AID 1126).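 Further: printed compound slides probed with Chrdl2 protein at 4 µg/mL for 1 h at 4 C; score merges 667 nm emission intensity with signal to noise over three replicate slides.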 The note with it: fluorescence 635 nm, higher = more signal.
The target in assay [11] is Concanavalin-A (Canavalia ensiformis) (UniProt P02866). The experiment in a line: compounds binding concanavalin A lectin – biochemical, small-molecule microarray, Alexa647 label, 635 nm, artefact control for SMM control protein annotation, primary screen (AID 1127).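 Further: z combines 667 nm emission intensity with signal-to-noise across three replicate slides.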 The note with it: ConA-A647 binding fluorescence, higher = more signal.
A short description of assay [12]: compounds binding Alexa647 anti-His antibody – biochemical, small-molecule microarray, 635 nm fluorescence, artefact control for SMM control protein annotation, primary screen (AID 1128).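 Further: score merges feature fluorescence with signal-to-noise for each printed compound spot.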 The note with it: higher = more signal.
In assay [13] the test system is Human papillomavirus type 1a E7 protein (residues 1-88). In words: HPV1a E7 small-molecule binders, primary screen, biochemical, small-molecule microarray, residues 1-88, 635 nm (AID 1129). To be noted: small-molecule microarray binding, fluorescence 635 nm; higher = more signal.
Assay [14] has as its target Focal adhesion kinase 1 (Homo sapiens) (UniProt Q05397). In words: PTK2 protein binding on printed compound slides – biochemical, small-molecule microarray, 635/667 nm fluorescence, BSA, DTT, primary screen (AID 1130).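 Further: composite of spot emission at 667 nm and signal to noise over triplicate slides.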 To be noted: 635 nm fluorescence, higher = more signal.
Assay [15] has as its system Fibrinogen (Alexa647-labelled). In words: Alexa647-fibrinogen binding to printed small molecules – biochemical, small-molecule microarray, 635/667 nm fluorescence, artefact control for SMM control-protein annotation, profiling panel (AID 1131).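 Further: z-score merges 667 nm fluorescence with per-spot signal-to-noise over triplicate slides.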 To be noted: fibrinogen-A647 binding fluorescence, higher = more signal.
Assay [16] deals with Follistatin (Homo sapiens) (UniProt P19883). In words: FST protein binding to printed compounds – biochemical, small-molecule microarray, 635/667 nm fluorescence, primary screen (AID 1132). The note with it: 635 nm fluorescence, higher = more signal.
In assay [17] the target is Fibroblast growth factor 2 (Homo sapiens) (UniProt P09038). The experiment in a line: basic fibroblast growth factor binding to printed compounds – biochemical, small-molecule microarray, 635/667 nm fluorescence, primary screen (AID 1133). The note with it: FGF2, fluorescence 635/667, higher = more signal.
Assay [18] is described as follows: JC-1 mitochondrial potential readout, lung cancer cells – cell-based, A549, JC-1 fluorescence, basal, 24 h, 100 nL, profiling panel (AID 1138).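 Further: A549 lung adenocarcinoma cells under basal conditions with no added stimulus; test concentration not given here.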 The note with it: higher = more signal.

Sequence of Fibroblast growth factor 2 (Homo sapiens) (P09038 whole entry, looked up): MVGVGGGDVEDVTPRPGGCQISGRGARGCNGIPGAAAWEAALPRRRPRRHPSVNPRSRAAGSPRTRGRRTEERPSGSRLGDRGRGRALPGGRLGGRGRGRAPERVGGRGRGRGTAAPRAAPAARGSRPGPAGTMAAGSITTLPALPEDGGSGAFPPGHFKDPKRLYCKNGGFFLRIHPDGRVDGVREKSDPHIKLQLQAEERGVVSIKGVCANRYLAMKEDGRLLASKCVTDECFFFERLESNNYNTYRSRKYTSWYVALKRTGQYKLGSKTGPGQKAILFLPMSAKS
Sequence of Focal adhesion kinase 1 (Homo sapiens) (Q05397 whole entry, looked up): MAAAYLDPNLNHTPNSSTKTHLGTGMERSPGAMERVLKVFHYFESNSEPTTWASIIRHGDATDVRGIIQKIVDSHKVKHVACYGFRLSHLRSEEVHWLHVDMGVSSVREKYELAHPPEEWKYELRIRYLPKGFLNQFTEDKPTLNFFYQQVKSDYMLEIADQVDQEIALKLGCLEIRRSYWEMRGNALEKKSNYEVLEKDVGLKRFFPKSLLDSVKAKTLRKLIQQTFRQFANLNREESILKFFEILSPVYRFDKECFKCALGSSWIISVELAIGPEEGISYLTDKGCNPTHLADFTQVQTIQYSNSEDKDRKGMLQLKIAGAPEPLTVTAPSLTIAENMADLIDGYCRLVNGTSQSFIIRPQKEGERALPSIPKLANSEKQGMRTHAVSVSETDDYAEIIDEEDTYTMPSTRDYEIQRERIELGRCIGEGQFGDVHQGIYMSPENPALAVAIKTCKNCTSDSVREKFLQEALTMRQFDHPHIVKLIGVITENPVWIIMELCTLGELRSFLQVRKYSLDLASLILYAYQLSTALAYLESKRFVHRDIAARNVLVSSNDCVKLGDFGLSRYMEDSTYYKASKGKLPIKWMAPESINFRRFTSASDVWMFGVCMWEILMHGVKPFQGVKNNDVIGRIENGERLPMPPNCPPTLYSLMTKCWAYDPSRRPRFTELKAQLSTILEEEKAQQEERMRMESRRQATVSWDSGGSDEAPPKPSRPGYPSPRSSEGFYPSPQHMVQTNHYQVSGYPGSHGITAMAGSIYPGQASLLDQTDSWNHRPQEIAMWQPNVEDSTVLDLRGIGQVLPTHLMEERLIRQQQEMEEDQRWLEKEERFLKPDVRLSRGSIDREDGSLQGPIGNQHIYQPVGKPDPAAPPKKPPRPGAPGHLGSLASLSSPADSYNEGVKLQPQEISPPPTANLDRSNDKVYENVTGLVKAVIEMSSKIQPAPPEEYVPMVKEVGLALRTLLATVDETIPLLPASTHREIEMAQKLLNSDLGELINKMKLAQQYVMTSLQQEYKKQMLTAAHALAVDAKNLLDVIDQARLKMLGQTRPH
Sequence of Albumin (Bos taurus) (P02769 whole entry, looked up): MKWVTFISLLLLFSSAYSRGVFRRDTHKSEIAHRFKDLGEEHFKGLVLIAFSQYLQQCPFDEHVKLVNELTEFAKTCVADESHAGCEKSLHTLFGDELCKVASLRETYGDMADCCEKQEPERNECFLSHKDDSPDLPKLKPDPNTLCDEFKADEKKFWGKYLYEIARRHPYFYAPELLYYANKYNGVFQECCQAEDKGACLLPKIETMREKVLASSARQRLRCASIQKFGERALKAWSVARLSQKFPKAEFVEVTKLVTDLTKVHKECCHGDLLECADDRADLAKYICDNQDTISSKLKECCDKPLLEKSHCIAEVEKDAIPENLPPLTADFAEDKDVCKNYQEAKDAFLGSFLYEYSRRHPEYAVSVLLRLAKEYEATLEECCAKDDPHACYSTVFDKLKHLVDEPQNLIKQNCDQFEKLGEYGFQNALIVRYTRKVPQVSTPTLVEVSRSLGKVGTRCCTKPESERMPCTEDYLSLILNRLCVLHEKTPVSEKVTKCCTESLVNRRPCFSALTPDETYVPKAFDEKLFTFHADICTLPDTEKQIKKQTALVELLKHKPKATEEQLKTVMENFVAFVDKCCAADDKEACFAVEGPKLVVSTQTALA
Sequence of Torsin-1A-interacting protein 1 (Homo sapiens) (Q5JTV8 whole entry, looked up): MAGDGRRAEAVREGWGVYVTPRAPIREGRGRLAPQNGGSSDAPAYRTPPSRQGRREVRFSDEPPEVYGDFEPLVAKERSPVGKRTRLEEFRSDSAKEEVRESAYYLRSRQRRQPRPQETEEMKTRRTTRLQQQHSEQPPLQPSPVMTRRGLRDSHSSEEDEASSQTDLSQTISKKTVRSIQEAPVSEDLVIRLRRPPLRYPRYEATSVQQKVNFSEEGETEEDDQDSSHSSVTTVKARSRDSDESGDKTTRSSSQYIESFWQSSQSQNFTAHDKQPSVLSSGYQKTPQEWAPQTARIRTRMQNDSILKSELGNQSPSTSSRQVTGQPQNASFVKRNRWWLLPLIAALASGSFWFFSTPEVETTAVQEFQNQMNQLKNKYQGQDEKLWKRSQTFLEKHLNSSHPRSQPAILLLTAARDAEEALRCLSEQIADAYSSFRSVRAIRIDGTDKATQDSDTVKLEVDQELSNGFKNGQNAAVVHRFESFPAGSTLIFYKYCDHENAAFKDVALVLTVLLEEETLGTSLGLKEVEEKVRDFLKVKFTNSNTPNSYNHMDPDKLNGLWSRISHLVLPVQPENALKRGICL
Sequence of Follistatin (Homo sapiens) (P19883 whole entry, looked up): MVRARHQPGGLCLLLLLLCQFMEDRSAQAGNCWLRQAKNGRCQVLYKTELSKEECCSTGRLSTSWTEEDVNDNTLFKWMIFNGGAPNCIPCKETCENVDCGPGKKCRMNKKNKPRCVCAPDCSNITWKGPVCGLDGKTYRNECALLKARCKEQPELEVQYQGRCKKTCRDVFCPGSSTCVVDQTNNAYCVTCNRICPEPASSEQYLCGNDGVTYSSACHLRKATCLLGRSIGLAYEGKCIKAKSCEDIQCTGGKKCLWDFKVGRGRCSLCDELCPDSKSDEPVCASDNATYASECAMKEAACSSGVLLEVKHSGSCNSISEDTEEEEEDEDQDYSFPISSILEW
Sequence of Concanavalin-A (Canavalia ensiformis) (P02866 whole entry, looked up): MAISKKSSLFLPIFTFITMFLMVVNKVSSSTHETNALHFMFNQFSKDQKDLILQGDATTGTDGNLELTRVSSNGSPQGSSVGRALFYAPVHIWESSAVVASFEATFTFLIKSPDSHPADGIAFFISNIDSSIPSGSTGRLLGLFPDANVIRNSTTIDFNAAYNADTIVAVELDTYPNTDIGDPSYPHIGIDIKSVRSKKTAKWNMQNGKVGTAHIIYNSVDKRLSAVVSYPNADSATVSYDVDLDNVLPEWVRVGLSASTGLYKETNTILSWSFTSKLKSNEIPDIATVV

Take `CCOC(=O)C[C@H]1[C@H](OC(=O)c2ccc(-c3ccccc3)cc2)[C@@H](NC(=O)C2CCCCC2)c2cc(OCCCO)ccc2N1C(=O)c1ccc2ccccc2n1`: the composite z-score in assay [1] was -0.0133; in [2], 0.037; in assay [3] it was 0.729; in the assay with Albumin (Bos taurus), 0.821; in [5], 0.0179; in [6], 0.0055. The composite z-score in [7] was -0.252; in assay [8], 0.915; in [9], 0.243; in the assay on Sam68 (KHDRBS1), 1.3; in assay [10], -0.625; in assay [11], 0.814. Besides, the composite z-score in assay [12] is 0.549; in assay [13] it was 1.14; in assay [14] it was 0.347; in assay [15] it was 0.433; in assay [16] it was 0.349; in [17], -0.243. The composite Z-score in [4] is -0.0871 (inactive). Further, in assay [18], the z-score was 1.14.

`COCCOC(=O)N1C(=O)[C@@]2(c3cc(C#CCNC(N)=O)ccc31)[C@H](c1ccccc1OCCO)N1[C@H](c3ccccc3)[C@H](c3ccccc3)OC(=O)[C@H]1[C@@H]2C(=O)Nc1nc2ccccc2s1`: the composite z-score in assay [1] was 0.284; in assay [2], 0.561; in assay [3], 0.745; with Albumin (Bos taurus), 0.598; in assay [5] it was -0.0391; in assay [6], -0.0817. In addition, the composite z-score is 0.439 in assay [7]; 0.862 in assay [8]; 0.292 in [9]; 1.12 in the assay with Sam68 (KHDRBS1); 0.0611 in assay [10]; 1.03 in assay [11]. Moreover, the composite z-score in assay [12] was 0.3; in assay [13] it was 0.965; in [14], 0.374; in assay [15] it was 0.283; in [16], 1.17; in assay [17], 0.271. Moreover, the composite Z-score in assay [4] is 0.564 (inactive). In assay [18], this compound yielded a z-score of -2.07.

As for `C=C(C(=O)CC[C@H](OC(C)=O)c1ccc(CO)o1)C(C)C`, the composite z-score in [1] was 0.0048; in [2], -0.309; in assay [3] it was 1.15; with Albumin (Bos taurus), -0.348; in assay [5] it was -0.0264; in [6], -0.0795. For the same compound, the composite z-score in [7] was 0.614; in assay [8], 0.297; in assay [9] it was 0.629; in the assay with Sam68 (KHDRBS1) it was 0.596; in assay [10], -0.413; in [11] it was -0.0824. Moreover, the composite z-score in assay [12] was -0.361; in [13], -0.0631; in [14], 0.384; in assay [15] it was 0.4; in assay [16], 0.853; in assay [17] it was 1.01. For the same compound, the composite Z-score in assay [4] was 0.481 (inactive). In [18], this compound gave a z-score of 0.191.

`O=c1n(-c2ccccc2)c(=O)n2n1CC(COc1ccccc1)=C1[C@@H](CCc3ccccc3)OB(O)C[C@@H]12`: the composite z-score in assay [1] was 0.277; in assay [2], -0.118; in [3] it was 0.684; with Albumin (Bos taurus), 0.488; in assay [5] it was 0.0596; in assay [6] it was -0.063. Besides, the composite z-score in [7] came to 0.0107; in [8], 0.516; in assay [9], 0.362; in the assay on Sam68 (KHDRBS1) it was 1.3; in assay [10] it was 0.0848; in [11], 0.515. In addition, the composite z-score in [12] stood at 1.01; in [13], 1.04; in [14], 0.12; in assay [15], 0.501; in [16], 0.763; in assay [17], 0.853. Besides, in assay [4], the composite Z-score is 0.237 (inactive). The z-score in assay [18] amounted to 1.25.

`CO[C@H]1O[C@H](CO)[C@@H](OC(=O)Nc2ccccc2)[C@H](OC(=O)Nc2ccccc2-c2ccccc2)[C@@H]1OC(=O)Nc1ccccc1-c1ccccc1`: the composite z-score in assay [1] is 1.85; in assay [2], 1.59; in assay [3] it was 1.1; in the assay with Albumin (Bos taurus), 0.903; in assay [5], 0.224; in [6], -0.094. For the same compound, the composite z-score is 0.419 in assay [7]; 1.9 in assay [8]; 0.381 in [9]; 1.3 with Sam68 (KHDRBS1); -0.138 in [10]; 1.19 in assay [11]. Besides, the composite z-score in assay [12] came to 2.82; in assay [13] it was 1.22; in assay [14], 1.11; in assay [15] it was 0.976; in assay [16], 1.07; in assay [17] it was 0.478. Moreover, the composite Z-score in assay [4] is -0.0038 (inactive). Moreover, in assay [18], the z-score is 0.458.

The record behind these values is PubChem BioAssay.
